Measurements published in PubChem BioAssay AID504339 (National Center for Advancing Translational Sciences (NCATS), 2011).
In all, about 390,000 compounds went through this assay and about 17,000 (4.4%) were called active. Not shown: some 8% with an inconclusive outcome. The sample holds actives, similar compounds and a random draw of the others, so the mix is not that of the screen. Calls follow the shape of the dose curve; as a rule, active = well fitted inhibition curve with a large enough effect; inconclusive = small, poorly fitted or top-dose-only effect; inactive = no such curve, though single readings can be large or run the other way.

biological target: Lysine-specific demethylase 4A (Homo sapiens) (UniProt O75164); assay: qHTS Assay for Inhibitors of JMJD2A-Tudor Domain; settings: AlphaScreen JMJD2A-Tudor / H3K4me3 peptide binding; series mostly up to 114 µM; activity change, negative = inhibition: at the top concentration; also: nearly all actives have a fitted effect of over 50% in size
% is scaled to controls: 0 for no effect and ±100 for the full control effect; potency is read from the fitted curve at half-maximal effect.

Sequence of Lysine-specific demethylase 4A (Homo sapiens) (O75164 whole entry, looked up, the tested form may be a part): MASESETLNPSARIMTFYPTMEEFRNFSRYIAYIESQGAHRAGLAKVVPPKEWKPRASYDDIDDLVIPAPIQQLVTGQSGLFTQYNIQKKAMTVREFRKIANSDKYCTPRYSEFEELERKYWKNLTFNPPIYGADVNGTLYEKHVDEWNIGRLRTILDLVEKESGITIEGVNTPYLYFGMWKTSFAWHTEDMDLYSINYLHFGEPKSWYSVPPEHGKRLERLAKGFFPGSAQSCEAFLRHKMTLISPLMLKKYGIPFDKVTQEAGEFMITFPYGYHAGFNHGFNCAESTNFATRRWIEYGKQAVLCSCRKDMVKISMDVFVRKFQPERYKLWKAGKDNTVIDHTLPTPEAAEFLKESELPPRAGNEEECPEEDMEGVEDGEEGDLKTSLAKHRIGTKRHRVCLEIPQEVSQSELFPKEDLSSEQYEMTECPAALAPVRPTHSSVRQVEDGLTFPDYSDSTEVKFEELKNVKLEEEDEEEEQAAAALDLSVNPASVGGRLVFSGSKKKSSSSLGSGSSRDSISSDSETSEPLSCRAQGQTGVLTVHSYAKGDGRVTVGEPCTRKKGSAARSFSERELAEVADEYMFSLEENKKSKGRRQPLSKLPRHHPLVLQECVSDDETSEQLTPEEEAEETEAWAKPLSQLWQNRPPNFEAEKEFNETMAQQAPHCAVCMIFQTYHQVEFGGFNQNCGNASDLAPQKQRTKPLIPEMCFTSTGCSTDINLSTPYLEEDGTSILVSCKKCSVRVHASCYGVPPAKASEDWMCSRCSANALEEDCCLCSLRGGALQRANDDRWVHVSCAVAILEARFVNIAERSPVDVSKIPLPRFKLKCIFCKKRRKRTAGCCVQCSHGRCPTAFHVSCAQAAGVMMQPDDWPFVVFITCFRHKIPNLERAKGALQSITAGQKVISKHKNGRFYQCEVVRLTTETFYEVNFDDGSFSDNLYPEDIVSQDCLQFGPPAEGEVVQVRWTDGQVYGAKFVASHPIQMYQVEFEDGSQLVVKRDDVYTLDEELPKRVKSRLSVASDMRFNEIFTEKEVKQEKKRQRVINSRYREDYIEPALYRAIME

Compound	activity change, negative = inhibition	Potency
O=C(Nc1ccccc1)Oc1cccc2cccnc12		15.8 µM (active)
COc1ccc(NC(=O)NC(C)c2c(-n3cccc3)sc(C)c2C)cc1OC (stereo unspecified)		50.1 µM (active)
O=C(Nc1nc(-c2ccncc2)cs1)C1COc2ccccc2O1 (stereo unspecified)		50.1 µM (active)
Cc1cccc(N2CCN(C(=O)Cn3ncc4c5ccccc5n(C)c4c3=O)CC2C)c1 (stereo unspecified)	0.336% (inactive)	
Cc1ccc(CSc2nc3cccnc3n2Cc2ccc(C(=O)NC3CC3)cc2)cc1	-11.6% (inactive)	
CCc1cc2c(cc3c(=O)n(CC(=O)N4CCN(c5cc(Cl)ccc5C)CC4)ncn32)s1	4.73% (inactive)	
Cc1ccc(C)c(NC(=O)C2CC(=O)N(C(C)C)C2)c1 (stereo unspecified)	-10.2% [at 57.1 µM] (inactive)	
COC(=O)c1ccc(/C=N/N2C(C)CCCC2C)cc1 (stereo unspecified)		63.1 µM (active)
O=C1/C(=C/c2ccc(F)cc2)SC(=S)N1NS(=O)(=O)c1ccccc1	-31.5% (inactive)	
O=C(COC(=O)CSc1ccccc1)Nc1ccc(F)cc1F	5.56% (inactive)	
Cc1ccc(S(=O)(=O)N2CCN(c3ccccc3)CC2)cc1C	-21.2% (inactive)	
CCOc1ccc(C2C(C(=O)Nc3ccc(Cl)cc3)=C(C)Nc3nc(C(F)(F)F)nn32)cc1 (stereo unspecified)	-9.21% (inactive)	
CCOC(=O)c1cc2c(=O)n3ccccc3nc2n(CC2CCCO2)c1=NC(=O)c1ccccc1F (stereo unspecified)	3.41% (inactive)	
COc1cc(/C=C2\Oc3ccc(C#Cc4ccc(O)cc4)cc3C2=O)cc(OC)c1		89.1 µM (active)
O=C(CC(=O)c1cccnc1)c1ccccc1	-10.3% (inactive)	
Cn1nnnc1Sc1ncnc2scc(-c3ccccc3[N+](=O)[O-])c12	-17.8% (inactive)	
O=C(NC(=O)c1ccccc1)Nc1ccccc1O	-5.35% (inactive)	
CCc1cnc2c(c1SCC(=O)N1CCC(C)CC1)c(=O)n(C)c(=O)n2C	-9.42% (inactive)	
Fc1ccc(CN2CCc3nc(Nc4ccccc4)ncc3C2)cc1F	-25.8% (inactive)	
CCOc1ccc(-c2nnn(CC(=O)N3CCN(c4ccc(OC)cc4)CC3)n2)cc1OCC	-19% (inactive)	
O=C(Nc1nnc(S(=O)(=O)N2CCCCCC2)s1)c1cccc(Br)c1	-17.2% (inactive)	
Cc1ccc(CN2COc3cc(C)c4c(oc(=O)c5ccccc54)c3C2)cc1	-22.6% (inactive)	
COC(=O)C(C)C1Sc2ccccc2NC1=O (stereo unspecified)	0.685% (inactive)	
Cc1ccc(S(=O)(=O)NCCSc2ccccc2)cc1[N+](=O)[O-]	-24.5% (inactive)	

Compound	activity change, negative = inhibition	Potency
COc1ccc(S(=O)(=O)NCC(c2ccc(N(C)C)cc2)N2CCc3ccccc32)cc1OC (stereo unspecified)		22.4 µM (active)
CC(C)(C)c1ccc(C(=O)CSc2ncn[nH]2)cc1		20 µM (active)
Cc1nn(-c2ccccc2)c(Cl)c1/C=N/NC(=O)c1nn(C)cc1[N+](=O)[O-]	15.2% (inactive)	
CCCCOc1ccc(N(CC(=O)NCC2CCCO2)C(=O)CCC(=O)Nc2cc(C)ccn2)cc1 (stereo unspecified)		70.8 µM (active)
COc1ccc(C(=O)c2c(C)c(CCC#N)n3ccccc23)c(OC)c1		35.5 µM (active)
COc1ccc(N2CCN(C(=O)CSc3nnc4ncccn34)CC2)cc1	-19.9% (inactive)	
CC(C)N1CCc2c(sc(NC(=O)Cc3ccccc3)c2C#N)C1	-12.7% (inactive)	
COCCNC(=O)c1ccc2c(c1)N=C(C)c1cc(C)ccc1S2	-22.3% (inactive)	
Cc1cc(OCCCCOc2ccc(C#N)cc2)ccc1[N+](=O)[O-]	2.11% (inactive)	
CCc1ccc(CN(Cc2ccco2)C(=O)COc2ccc(Cl)c(C)c2)cc1	21.1% (inactive)	
Cc1nc2ccn(Cc3cccnc3)c(=O)c2cc1C(=O)N1CCN(c2ccccc2F)CC1	-13.7% (inactive)	
N#C/C(=C/c1cccc([N+](=O)[O-])c1)c1nnc2n1CCCCC2	-10.6% (inactive)	
O=C(/C=C/c1ccccc1[N+](=O)[O-])OCC(=O)N1CCCC1	10.1% (inactive)	
COc1ccc(NC(=O)c2cc3cc(C)ccc3n2C)cc1	-2.32% (inactive)	
COc1cccc(CNC(=O)Cc2csc3nc(-c4ccccc4)cn23)c1	-22.7% (inactive)	
Cc1ccc(OCCSc2nc(C)c(Cc3ccccc3)c(=O)[nH]2)cc1	-6.6% (inactive)	
CCC(=O)Nc1nc(C)c(C(=O)Nc2cccc(Cl)c2)s1	-14.8% (inactive)	
COc1cc(OC)cc(-c2c(-c3ccc(F)cc3)c3cc(-c4ccc5cc[nH]c5c4)ccc3n2C)c1	-22.9% (inactive)	
CCCN(CCC)c1nc2c(C)cccn2c(=O)c1/C=C1/SC(=S)N(Cc2ccco2)C1=O		35.5 µM (active)
CCc1nn(CC(=O)NCC(C)c2ccccc2)c(=O)c2cc3occc3n12 (stereo unspecified)	1.34% (inactive)	
CC(Sc1nnnn1C)C(=O)NC(=O)NC1CCCCC1 (stereo unspecified)	-15.8% (inactive)	
O=C(CN1CCSCC1)N/N=C/c1ccc(F)cc1F		10 µM (active)
COc1cccc(C(=O)NC(=O)Nc2ccc(-c3cc(C(F)(F)F)nn3-c3ccccc3)cc2)c1	-9.7% (inactive)	
COc1ccccc1CNC(=O)C(Cc1ccccc1)NS(=O)(=O)c1ccc2c(c1)oc(=O)n2C (stereo unspecified)	-15.5% (inactive)	

Compound	activity change, negative = inhibition	Potency
Cc1[nH]c(N)nc(=S)c1CCCNc1ccccc1		50.1 µM (active)
O=C1c2ccccc2-c2ncnc3c(N4CCOCC4)cc(N4CCOCC4)c1c23		44.7 µM (active)
CC(=O)OCC(NC(=O)C(Cc1ccccc1)NC(=O)OC(C)(C)C)C1OC(n2ccc(=O)[nH]c2=O)C(OC(C)=O)C1OC(C)=O (stereo unspecified)	2.76% (inactive)	
COc1ccc(Cn2ccc3nc(C)c(C(=O)Nc4ccc(C)c(F)c4)cc3c2=O)cc1	-8.67% (inactive)	
COc1cccc(-n2c(=S)sc3c(=O)n(-c4ccccc4C)c(SCC(=O)O)nc32)c1	-2.8% (inactive)	
COC(=O)C1(C)NC(c2ccc(F)cc2)C2C(=O)N(c3ccccc3)C(=O)C21 (stereo unspecified)	1.31% (inactive)	
Cc1cc(C)cc(OCC(=O)Nc2nc(-c3ccc(F)cc3)ns2)c1	-24.2% (inactive)	
Cc1cc(C)cc(NC(=O)CSc2nc3nccnc3c(=O)n2CCc2c[nH]c3ccccc23)c1	-13.2% (inactive)	
CCN1CCc2nc3sc(C(=O)Nc4ccccc4OC(F)(F)F)c(N)c3cc2C1	-23.5% (inactive)	
COCCN(Cc1ccco1)C(=O)Cn1ncc2c([nH]c3ccccc32)c1=O	-21.5% (inactive)	
Cc1nc2c(c(C)nn2-c2ccccc2)c(C)c1CCC(=O)NCCc1ccc(Cl)cc1	-8.72% (inactive)	
CN(C)Cc1c(C#N)c2ccccc2n1C	-15.2% (inactive)	
Cc1cc(C)c(C2C3=C(Nc4c2c(C)nn4-c2ccccn2)c2ccccc2C3=O)c(C)c1 (stereo unspecified)		25.1 µM (active)
Cc1ccc(S(=O)(=O)N2CCCc3cc(NS(=O)(=O)c4cc(C)ccc4C)ccc32)cc1	-24.2% (inactive)	
O=C(NCCN1CCOCC1)Nc1cccc(Cl)c1	4.56% (inactive)	
CCCN1CCN(CCCNC(=O)Cn2nc(CC)n3c(cc4occc43)c2=O)CC1	-16.1% (inactive)	
CCOc1ccc(-n2c(SCC(=O)NCc3ccccc3)nc3n[nH]c(C)c3c2=N)cc1	-6.09% (inactive)	
CCC1CCCCN1C(=S)Nc1ccc(C(C)=O)cc1 (stereo unspecified)	-17.2% (inactive)	
COc1ccc(CNCCCNCc2ccc(OC)c(OC)c2)cc1OC	-8.97% (inactive)	
CCOC(=O)c1nnn2c3ccccc3c(=O)n(C)c12	-7.58% (inactive)	
CCCOc1ccc(C2C(C(=O)c3ccc(C)o3)=C(O)C(=O)N2CCCn2ccnc2)cc1 (stereo unspecified)	-17.6% [at 11.4 µM] (inactive)	
Cn1c(CC(=O)Nc2ccccc2)nnc1SCC(=O)c1ccccc1	-9.68% (inactive)	
CSCCC(NC(=O)c1ccc(=O)n(C)n1)c1nc2ccccc2[nH]1 (stereo unspecified)		89.1 µM (active)
Cc1cccc(C(=O)N2c3nc(-c4ccco4)nn3C3(CCCCC3)[C@@H]3CCCC[C@@H]32)c1	-31.8% (inactive)	

Compound	activity change, negative = inhibition	Potency
O=C(NCC(c1cccnc1)N1CCc2ccccc21)c1cccc(C(F)(F)F)c1 (stereo unspecified)	-7.89% (inactive)	
CN(C)c1ccc(C(=S)N2CCN(C(=S)Nc3ccc(Cl)cc3)CC2)cc1		28.2 µM (active)
CCOC(=O)c1c(C)oc2nc(C)nc(N3CCN(c4ccc(OC)cc4)CC3)c12		39.8 µM (active)
CCOc1ccc(C(=O)N2CCN(CCc3ccccn3)CC2)cc1	-17.5% (inactive)	
COc1cccc(Nc2nc3ccccc3c3nncn23)c1	8.56% (inactive)	
NC(=O)C1CCN(C(=O)c2ccc3c(=O)n(Cc4cccc(Br)c4)c(=S)[nH]c3c2)CC1	-31.2% (inactive)	
C#CCOCCOCCOCCNc1nc(N2CCN(C(=O)[C@H](Cc3ccc(O)cc3)n3cc(C(N)CC(C)C)nn3)CC2)nc(N2CCN(C(=O)[C@H](CCC(=O)O)n3cc(C(N)[C@H](C)CC)nn3)CC2)n1 (stereo partly specified)		44.7 µM (active)
CCNCCC(=O)N1c2ccccc2Sc2ccc(NC(=O)OCC)cc21	-7.81% (inactive)	
COc1cccc(N2CCN(S(=O)(=O)c3cc(Br)cc4c3N(C(=O)C3CC3)CC4)CC2)c1	-18.4% (inactive)	
Cc1cc(C)cc(NC(=O)CSc2nc(=O)n(CCN3CCOCC3)c3c2CCC3)c1	-23.1% (inactive)	
COc1ccccc1CN1CCN(Cc2cc(OC)c(OC)cc2OC)CC1		7.08 µM (active)
Fc1ccc(-c2ccc(CNCc3ccccn3)o2)cc1Cl		63.1 µM (active)
O=C(NC(=S)Nc1cc(C(F)(F)F)ccc1N1CCOCC1)c1ccc(-c2cccc(Cl)c2)o1	-15.9% (inactive)	
O=C(CSc1ncn[nH]1)Nc1ccnc2ccccc12	-14.5% (inactive)	
CC1CN(C(=O)N2CCC(C(=O)NCc3ccco3)CC2)c2cc(Cl)ccc2O1 (stereo unspecified)	-20.1% (inactive)	
O=C(Cc1ccc(Cl)cc1)NCC(c1cccs1)S(=O)(=O)c1ccc(Cl)cc1 (stereo unspecified)	-13.3% (inactive)	
CCc1nc2c(cnn2-c2ccc(C)cc2)c(=O)n1-c1ccc(C)cc1	-8% (inactive)	
CCN(CC)CCOCCOc1ccc(Cl)c2ccccc12		25.1 µM (active)
Cc1ccc2cccc(O)c2[n+]1[O-]		10 µM (active)
COc1cc(OC)cc(-c2nc3nc(C)c(CCC(=O)Nc4ccc(C)cc4)c(C)n3n2)c1	-21.2% (inactive)	
Cc1ccc(N2CC(NC(=O)Cc3cccs3)CC2=O)cc1 (stereo unspecified)	-0.325% (inactive)	
CC(=O)O[C@H]1c2ccccc2-c2ccccc2[C@@H]1OC(C)=O	11% (inactive)	
Brc1ccc2c(c1)NC(c1cccnc1)=NC(c1ccccc1)=N2	-22.3% (inactive)	
CNc1ccc(NC(C)=O)cc1[N+](=O)[O-]	-19.1% (inactive)	
